Screen size: about 340,000 compounds; about 500 (0.15%) were called active. The sample holds actives, similar compounds and a random draw of the others, so the mix is not that of the screen. Values without a mark were called inactive.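 How the source made its calls: active means mean replicate inhibition of at least 30%, or all replicates individually reaching that 30% level; inactive means mean below 30% and not every replicate reaching it.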

In PubChem BioAssay AID652197 (Broad Institute, 2013) one finds inhibition data, which are given here for 25 compounds.

The target of this assay is Endoplasmic reticulum aminopeptidase 1 (Homo sapiens) (UniProt Q9NZ08). In words: human ERAP1 aminopeptidase inhibitors, primary screen, biochemical, single point, plate reader (AID 652197).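 Further: 0% = neutral control wells and 100% = L-leucinethiol positive control wells.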 The following applies: recombinant ERAP1, Leu-AMC fluorescence, 60 min; at 10.7 µM; active compounds read high.
Endoplasmic reticulum aminopeptidase 1 (Homo sapiens), sequence (Q9NZ08 whole entry, looked up): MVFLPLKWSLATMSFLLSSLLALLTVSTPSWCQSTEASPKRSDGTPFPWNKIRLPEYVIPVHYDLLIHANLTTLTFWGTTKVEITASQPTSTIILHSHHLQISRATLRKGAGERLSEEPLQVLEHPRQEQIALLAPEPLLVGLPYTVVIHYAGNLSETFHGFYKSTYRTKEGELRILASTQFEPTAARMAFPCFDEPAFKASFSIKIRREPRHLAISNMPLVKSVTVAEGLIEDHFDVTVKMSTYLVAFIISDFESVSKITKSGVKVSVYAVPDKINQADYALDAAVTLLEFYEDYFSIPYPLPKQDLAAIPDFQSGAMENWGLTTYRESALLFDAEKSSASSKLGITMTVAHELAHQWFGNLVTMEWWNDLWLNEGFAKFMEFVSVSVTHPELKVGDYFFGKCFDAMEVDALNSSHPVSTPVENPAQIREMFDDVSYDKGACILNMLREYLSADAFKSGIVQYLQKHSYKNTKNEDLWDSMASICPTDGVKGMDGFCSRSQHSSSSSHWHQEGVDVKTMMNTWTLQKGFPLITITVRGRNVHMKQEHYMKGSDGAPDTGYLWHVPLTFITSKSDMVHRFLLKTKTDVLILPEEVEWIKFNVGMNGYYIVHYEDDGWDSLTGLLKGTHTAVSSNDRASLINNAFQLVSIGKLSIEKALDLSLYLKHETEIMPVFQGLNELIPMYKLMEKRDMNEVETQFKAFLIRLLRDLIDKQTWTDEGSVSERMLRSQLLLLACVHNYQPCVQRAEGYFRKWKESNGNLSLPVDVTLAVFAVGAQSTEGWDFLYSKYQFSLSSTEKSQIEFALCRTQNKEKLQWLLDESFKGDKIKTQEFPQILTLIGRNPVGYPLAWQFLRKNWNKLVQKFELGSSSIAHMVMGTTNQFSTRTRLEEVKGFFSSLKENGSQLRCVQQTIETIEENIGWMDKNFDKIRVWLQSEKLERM
A word on the inhibition: it is the drop in the measured response relative to a control, in per cent. For the compound `O=C(C[C@H]1C=C[C@H](NC(=O)Nc2cc(F)ccc2F)[C@@H](CO)O1)NCc1ccccn1`, the inhibition was -1.22%.
With `Cc1ccc2nc3c(cc(C(=O)NCCc4ccccc4)c(=N)n3CC3CCCO3)c(=O)n2c1` (centres undefined) the figure was -79.5%; with `CCCN1C[C@H](C)[C@@H](OC)CN(C)C(=O)c2ccc(NC(=O)C3CCOCC3)cc2OC[C@@H]1C`, -1.27%.
Then `COc1ccc(CNC(=O)C[C@H]2C[C@@H]3c4cc(NC(=O)NC5CCCC5)ccc4O[C@@H]3[C@H](CO)O2)cc1`, with 2.29%.
In the case of `Cc1nc2ccc(N)nc2nc1C`, the inhibition was 31.2% (active).
With `CO[C@H]1CN(C)C(=O)c2ccc(NC(=O)C3CC3)cc2OC[C@@H](C)N(C(=O)CN2CCOCC2)C[C@H]1C` the figure was 5.08%; with `O=C(Nc1ccccc1F)N1CC(=O)N2[C@@H](CO)[C@H](c3ccc(C#CC4CCCC4)cc3)[C@@H]2C1`, -1.61%; with `COc1ccc(NC(=O)N2CC(=O)N3[C@H](CO)[C@@H](c4ccc(C#CCC5CCCC5)cc4)[C@H]3C2)cc1`, -1.79%.
With `CCCc1cn(CC[C@@H]2CC[C@H](NS(=O)(=O)c3ccccc3Cl)[C@H](CO)O2)nn1` the figure was 4.02%; with `COc1ccc(C(=O)Nc2ccc3c(c2)C(=O)N(C)C[C@@H](OC)[C@H](C)CN(C(C)=O)[C@@H](C)CO3)cc1`, 2.42%; with `O=C(C[C@H]1CC[C@H]2[C@@H](COC[C@@H](O)CN2CC2CCCC2)O1)NCC1CC1`, -1.66%.
Then `COc1ccc(S(=O)(=O)N(C)C[C@@H]2Oc3ccc(NC(=O)C4CC4)cc3CC(=O)N([C@@H](C)CO)C[C@H]2C)cc1`, with -1.45%.
As for `CCCNC(=O)Nc1ccc2c(c1)OC[C@H](C)N(CCC(F)(F)F)C[C@H](C)[C@@H](OC)CN(C)C2=O`, the inhibition was 1.36%.
Then `C[C@@H]1CN([C@@H](C)CO)C(=O)c2cc(NC(=O)Nc3ccc(F)cc3)ccc2O[C@H]1CN(C)CC1CCCCC1`, with -0.385%; and `C[C@H]1CN([C@@H](C)CO)C(=O)Cc2cc(NC(=O)c3ccncc3)ccc2O[C@@H]1CN(C)C(=O)Nc1ccccc1`, with 1.04%.
Then `CN(c1ccccc1)S(=O)(=O)c1cc(C(=O)OCC(=O)N2CCN(C(=O)c3ccco3)CC2)ccc1Cl`, with 60.1% (active).
For the compound `O=C(Cc1ccccc1)N1CC[C@@H]2[C@H](CO)Nc3ccc(-c4ccccc4)cc3[C@@H]21`, the inhibition is 4.96%.
With `Cc1noc(C)c1NC(=O)Nc1ccc2c(c1)C(=O)N([C@H](C)CO)C[C@H](C)[C@@H](CN(C)S(C)(=O)=O)OCCCC[C@H](C)O2`, the inhibition was -4.94%.
Then `COc1ccc(S(=O)(=O)Nc2ccc3c(c2)C(=O)N([C@@H](C)CO)C[C@H](C)[C@H](CN(C)S(=O)(=O)c2c(C)noc2C)OCCCC[C@@H](C)O3)cc1`, with -3.22%; and `CN1CCCCC(NC(=O)C(C)(C)C)C1=O` (centres undefined), with -3.81%; and `C/C(Cc1ccccc1)=N\NC(=O)CNC(=O)c1cccc(Br)c1`, with 7.75%.
With `COc1ccc(CC(=O)NCc2nnc(SCC(=O)Nc3nccs3)n2C)cc1` the figure was 1.32%; with `Cc1noc(C)c1NC(=O)N(C)C[C@@H]1OCCCC[C@H](C)Oc2ccc(NS(=O)(=O)c3c(C)noc3C)cc2C(=O)N([C@@H](C)CO)C[C@@H]1C`, -2.92%; with `COc1ccc2sc(-c3ccc(N(C)C)cc3)c(C#CCO)c2c1`, 0.776%.
With `CS(=O)(=O)Nc1ccc2c(c1)[C@H]1C[C@H](CC(=O)NC3CCCC3)O[C@@H](CO)[C@H]1O2` the figure was -1.31%.
